Laboratory results: ChEMBL document CHEMBL1201862, “PubChem BioAssay data set” (2004)
Hit rate of the full screen: of about 400,000 compounds, about 3,700 (0.93%) were called active. Roughly 3% stayed inconclusive and do not appear here. The rule behind the calls is not given here. Shown is part of a subset that was picked to be rich in actives.

Target: T1, Vitamin D3 receptor (Homo sapiens) (UniProt P11473)
T1 sequence (whole entry): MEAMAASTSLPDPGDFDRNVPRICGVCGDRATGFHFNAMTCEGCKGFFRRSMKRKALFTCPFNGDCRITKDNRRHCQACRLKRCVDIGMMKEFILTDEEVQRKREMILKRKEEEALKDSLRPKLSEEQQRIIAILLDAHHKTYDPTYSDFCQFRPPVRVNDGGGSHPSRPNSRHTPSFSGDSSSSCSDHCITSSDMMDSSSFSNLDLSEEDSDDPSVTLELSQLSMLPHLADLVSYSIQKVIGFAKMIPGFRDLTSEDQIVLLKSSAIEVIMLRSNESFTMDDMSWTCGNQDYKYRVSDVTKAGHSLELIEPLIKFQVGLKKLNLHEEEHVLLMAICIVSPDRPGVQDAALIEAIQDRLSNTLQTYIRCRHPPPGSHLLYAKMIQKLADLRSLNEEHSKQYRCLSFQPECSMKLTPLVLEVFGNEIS
Assay: Inhibitors of the vitamin D receptor (VDR): qHTS. [Related pubchem assays (depositor defined):AID504855]
Type: functional

Potency, active:
O=C(/C=C/c1ccc(Cl)cc1)c1cccs1 3.16 µM
COc1ccccc1/C=C/C(=O)c1cccs1 25.1 µM
CCCc1nnc(NC(=O)C2C(=O)c3cccc4c3N(CC4)C2=O)s1 (stereo not drawn) 79.4 µM
